Rows were chosen to be rich in hits. Some 2.3% of all compounds tested hit in one or more screens of this group.
SENP6 inh: SENP6 protease inhibitors, primary screen, biochemical, luminescence, uHTS; Sentrin-specific protease 6 (Homo sapiens), Q9GZR1; Recombinant SENP6 catalytic domain, aminoluciferin luminescence; inhibition, % at 10 µM; 1.8% of 330,000 active;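 active = inhibition above about 50% at the single tested dose, limit read from the data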
SENP7 block: SENP7 protease inhibitors, primary screen, biochemical, luminescence, uHTS; Sentrin-specific protease 7 (Homo sapiens), Q9BQF6; recombinant SENP7, Z-RLRGG-aminoluciferin luminescence, 40 min; inhibition, % at 5 µM; 1.5% of 330,000 active; AID 434973, 2010;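 active = inhibition above about 50% at the single test dose, limit read from the data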
Target sequence (Q9BQF6 706-1050 limits assumed): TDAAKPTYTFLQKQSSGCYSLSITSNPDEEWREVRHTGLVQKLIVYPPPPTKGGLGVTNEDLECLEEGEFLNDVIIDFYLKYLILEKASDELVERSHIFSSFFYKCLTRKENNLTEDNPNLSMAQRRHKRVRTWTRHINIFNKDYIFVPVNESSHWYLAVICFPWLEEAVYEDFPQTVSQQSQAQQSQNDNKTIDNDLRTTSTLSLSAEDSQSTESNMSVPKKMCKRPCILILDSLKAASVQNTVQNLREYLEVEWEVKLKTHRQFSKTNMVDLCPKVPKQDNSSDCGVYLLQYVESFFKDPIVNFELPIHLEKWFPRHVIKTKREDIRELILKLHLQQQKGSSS
HSP90 refold inh: HSP90 inhibitors, primary screen, cell lysate, luminescence. Heat shock protein HSP 90 (rabbit reticulocyte lysate; luciferase refolding). Rabbit reticulocyte lysate, luciferase refolding luminescence, 3 h. inhibition, % at 5.6 µM. 0.91% of 290,000 active;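 active = inhibition above the screen-wide mean plus 3 SD, computed separately per campaign, cut at about 16% in these data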;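 note: inhibitors lower the luminescence because luciferase stays unfolded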
LGR2 inh: inhibitors of bursicon-induced LGR2 CRE-luciferase signal, primary screen, cell-based, HEK293, CRE-luciferase reporter, bursicon stimulation. Drosophila bursicon receptor LGR2 (rickets). bursicon-stimulated, 4 h. inhibition, % at 9.99 µM. 0.35% of 380,000 active. AID 720647, 2013;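 active = drop in luminescence signal, shown as inhibition above about 50% in the replicate tests, limit read from the data, passing the limit was not always enough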;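 note: agonist challenge used bursicon conditioned medium at about half maximal strength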
SENP8 block-1: human SENP8 protease inhibitors, primary screen, biochemical, fluorescence, Nedd8 protein substrate, uHTS; recombinant SENP8; inhibition, % at 20 µM; 0.64% of 360,000 active; in the data active = inhibition mostly above about 40%, no sharp cut-off; inactive = mostly below about 27%
Target sequence (Q96LD8 whole entry, looked up): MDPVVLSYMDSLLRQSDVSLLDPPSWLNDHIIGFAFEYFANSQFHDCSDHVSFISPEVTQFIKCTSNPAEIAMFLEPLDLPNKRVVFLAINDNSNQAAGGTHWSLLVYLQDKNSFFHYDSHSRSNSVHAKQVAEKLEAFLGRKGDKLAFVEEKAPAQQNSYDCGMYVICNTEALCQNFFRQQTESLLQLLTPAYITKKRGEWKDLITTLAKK
SENP8 block-2: SENP8 protease inhibitors, primary screen, biochemical, luminescence; 1.2% of 330,000 active; purified SENP8, Z-RLRGG-aminoluciferin cleavage; Sentrin-specific protease 8 (Homo sapiens), Q96LD8; AID 2540, 2010; inhibition, % at 10 µM; in the data active = inhibition above about 50%
Each line names hits and unclear results; the compound was inactive in the other large screens.

Cc1cc(C(=O)Nc2cccc3c2O[C@H](CN(C)Cc2ccc4c(c2)OCO4)[C@H](C)CN([C@@H](C)CO)C3=O)n(C)n1	none (no result: SENP6 inh, SENP7 block, HSP90 refold inh, SENP8 block-1, SENP8 block-2)
CCCN1C(=O)/C(=C/c2ccco2)SC1=Nc1ccc(OC)cc1	SENP8 block-1 47.6 (no result: LGR2 inh)
O=C(c1ccccc1)N1CC(=O)N2[C@H](CO)[C@H](c3ccc(C#CCC4CCCC4)cc3)[C@@H]2C1	none (no result: SENP6 inh, SENP7 block, HSP90 refold inh, SENP8 block-1, SENP8 block-2)
COc1ccc(/C=N/N2CCN(c3ccccc3OC)CC2)cc1OC	none
C[C@H]1CN([C@@H](C)CO)S(=O)(=O)c2ccc(C#CC3CC3)cc2O[C@H]1CN(C)C(=O)c1ccccn1	none (no result: SENP6 inh, SENP7 block, HSP90 refold inh, SENP8 block-1, SENP8 block-2)
O=S(=O)(NCc1ccncc1)c1ccc(F)c(F)c1	none (no result: SENP6 inh, SENP7 block, HSP90 refold inh, SENP8 block-2)
Cc1ccnc(SCC(=O)N2CCN(C(c3ccccc3)c3ccccc3)CC2)n1	HSP90 refold inh 16 (no result: LGR2 inh)
Cc1nn(-c2ccccc2)c2c1C(c1ccncc1)C(C#N)=C(N)O2 (stereo not drawn)	none (no result: LGR2 inh)
Cc1cc(C(=O)CN2C(=O)c3ccccc3S2(=O)=O)c(C)n1-c1ccccc1	HSP90 refold inh 16 (no result: LGR2 inh)
O=c1[nH]c(-c2ccco2)nc2sc3c(c12)CCCC3	SENP6 inh 50.6
CCOC(=O)Cc1csc(NC(=O)c2cc3c(s2)CCCC3)n1	none
C=CCSc1nnc(C)c(/C=C/Nc2ccc(Cl)cc2)n1	none
COC(=O)c1cc(=O)n(CCc2ccc(OC)c(OC)c2)c(=Nc2ccc(F)c(Cl)c2)s1	LGR2 inh 54.7
CC(C)Nc1ccc(C(CC(N)=O)NC(=O)c2ccc(Br)cc2)cc1[N+](=O)[O-] (stereo not drawn)	none (no result: HSP90 refold inh)
Cc1cc(C(=O)CN2C(=O)c3ccccc3S2(=O)=O)c(C)n1C(C)C	LGR2 inh 76 (no result: HSP90 refold inh)
Cc1ccnc(SC2CC(=O)N(c3ccc(Cl)cc3)C2=O)n1 (stereo not drawn)	none
C=C1CC(Cn2cc(Br)c(=O)[nH]c2=O)(c2ccc(-c3ccccc3)cc2)OC1=O (stereo not drawn)	LGR2 inh 76.4 (no result: SENP6 inh, SENP7 block, HSP90 refold inh, SENP8 block-2)
CC1=NNC(=O)/C1=C\c1cn(-c2ccccc2)nc1-c1cccs1	LGR2 inh 59
COc1ccc(S(=O)(=O)N2CCN(c3ncccn3)CC2)cc1[N+](=O)[O-]	none
Cc1ccccc1C(=O)N/N=C/c1ccccn1	LGR2 inh 57.4
COc1ccc2c3c([nH]c2c1)[C@H](CO)N(C(=O)c1ccncc1)CC31CCN(C(=O)NC(C)C)CC1	none (no result: SENP6 inh, SENP7 block, HSP90 refold inh, SENP8 block-1, SENP8 block-2)
CCC(CNc1cc(OC)cc2cccnc12)NC1CCCCC1 (stereo not drawn)	HSP90 refold inh 29.2 (no result: SENP6 inh, SENP7 block, SENP8 block-2)
Cc1ccc(S(=O)(=O)C(C#N)c2nc3ccccc3nc2N2CCCC2)cc1 (stereo not drawn)	SENP6 inh 73, SENP8 block-2 77
CCCNC(=O)N1CC2(CCN(S(=O)(=O)CC)CC2)c2c(n(C)c3cc(OC)ccc23)[C@@H]1CO	none (no result: SENP6 inh, SENP7 block, HSP90 refold inh, SENP8 block-1, SENP8 block-2)
Cc1ccc(C2C(C#N)=C(N)Oc3n[nH]c(-c4cccs4)c32)cc1 (stereo not drawn)	none (no result: LGR2 inh)
CN(C)CC(=O)N[C@H]1CC[C@H](CCn2cc(C3CC3)nn2)O[C@@H]1CO	none (no result: SENP6 inh, SENP7 block, HSP90 refold inh, SENP8 block-1, SENP8 block-2)
Cc1ccc(C)c2[nH]c(=O)c(C(c3nnnn3Cc3ccccc3)N3CCc4ccccc4C3)cc12 (stereo not drawn)	SENP6 inh 65.8 (no result: LGR2 inh)
Cc1nc2ccc(NC(=O)c3cccnc3)cc2s1	none
CCc1ccc(NC2=NC(C(=O)c3ccccc3)CC(=O)N2)cc1 (stereo not drawn)	none (no result: LGR2 inh)
N#C/C(=C(/O)COc1ccc(Cl)cc1)c1nc2ccccc2s1	SENP6 inh 93.1, SENP8 block-2 80.9
O=C(CCc1ccccc1)NC(=S)Nc1cccc(Br)c1	none
COc1ccc(S(=O)(=O)N(C)C[C@@H]2Oc3cc(C#CC4CC4)ccc3S(=O)(=O)N([C@H](C)CO)C[C@H]2C)cc1	none (no result: SENP6 inh, SENP7 block, HSP90 refold inh, SENP8 block-1, SENP8 block-2)
O=C1C(NS(=O)(=O)c2cccs2)=C(N2CCN(c3cccc(C(F)(F)F)c3)CC2)C(=O)c2ccccc21	SENP8 block-1 55.9 (no result: LGR2 inh)

High-throughput results (PubChem BioAssay)
